# PHOSPHO1 block = inhibitors of human PHOSPHO1 phosphatase. AID 1565. inhibition, % at 13.3 µM. recombinant PHOSPHO1, absorbance phosphatase assay. 1.1% of 290,000 active. Q8TCT1; in the data active = inhibition above about 60%
# PABP1 MLLE inh = blocks PAM2 peptide binding to the PABP1 MLLE domain; GST-MLLE / FITC-PAM2 fluorescence polarization; P11940; 0.36% of 360,000 active; inhibition, % at 20 µM; in the data active = inhibition above about 35%, passing the limit was not always enough;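 note: plate controls were DMSO wells with GST-MLLE for no effect and wells lacking GST-MLLE protein for full effect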
# PABP polyA inh = PABP-poly(A) binding inhibition. 1% of 290,000 active. calls only at 35 µM. PABP-poly(A) RNA binding, fluorescence polarization. P11940. AID 2014;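 note: calls also rest on retests at 20 µM and on dose response follow-up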
# eIF4H FP inh = inhibitors of RNA binding by human eIF4H. eIF4H fluorescence polarization binding assay. inhibition, % at 35 µM. 0.94% of 290,000 active. AID 2012;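 note: calls also rest on retests at 20 µM and on dose response follow-up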
# APOBEC3A inh = inhibitors of human APOBEC3A DNA deaminase; 0.41% of 330,000 active; P31941; recombinant A3A, FAM/TAMRA ssDNA deamination fluorescence; AID 493011; inhibition, % at 20 µM;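 active = at least 40% inhibition at 20 µM here, with at most 30% in a related deaminase screen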;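 note: plate controls were A3A with DMSO for no effect and wells lacking A3A enzyme for full effect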
# A3G deaminase = inhibitors of human APOBEC3G DNA deaminase | Q9HC16 | recombinant A3G, ssDNA deamination FAM/TAMRA fluorescence | inhibition, % at 20 µM | 0.28% of 330,000 active | AID 493012;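 active = inhibition of at least 40% at 20 µM, with no more than 30% in the related APOBEC3A deaminase screen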;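 note: plate controls were DMSO wells with A3G for no effect and wells lacking A3G enzyme for full effect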
# Starred values were filed as active, the others as inactive; i = inactive; nt = no result shown; + = active, no number. Compounds with a hit are over-represented: about 2.6% of the library has one in this group of screens. Unless noted, the rule behind the calls is not given here.
SMILES,PHOSPHO1 block,PABP1 MLLE inh,PABP polyA inh,eIF4H FP inh,APOBEC3A inh,A3G deaminase
COc1ccc(OC)c(N=c2oc3c(OC)cccc3cc2C(=O)NCc2ccco2)c1,-14,15,i,118*,-3,-6
CCC(C)(C)n1nnnc1C(c1ccc(O)c(OC)c1)N1CCN(c2nc3ccccc3s2)CC1 (stereo not given),68*,19,i,2,-3,-4
O=C1CN(C(=O)CSc2nnc(-c3ccccc3)n2Cc2ccc3c(c2)OCO3)c2ccccc2N1,69*,-129,i,-7,0,-7
CCC1C(=O)C(C)(C)C(=O)OC1c1ccc([N+](=O)[O-])cc1 (stereo not given),14,7,+,110*,nt,nt
CC1(C)CC(=O)C=C(N2CCN(C3=CC(=O)CC(C)(C)C3)CC2)C1,-2,nt,i,2,nt,nt
CCN1C(=O)[C@@H]2[C@@H]3CN(S(=O)(=O)c4ccc(C)cc4)[C@@H](c4ccccc4)[C@@H]3C(=O)C[C@@H]2C1=O,nt,-10,nt,nt,nt,nt
O=C(O)CCC(=O)Nc1ccccc1N1CCOCC1,10,1,+,14*,1,-2
c1ccc(Cc2nnc3sc(-c4cccs4)nn23)cc1,18,20,i,2,3,20
O=C(C[C@@H]1C/C=C\C[C@H](NC(=O)OCC2c3ccccc3-c3ccccc32)C(=O)OC[C@H]2CCCN2C1=O)NCCO,nt,8,nt,nt,-1,-1
COc1ccc(OC)c2c1C(=O)CC2C (stereo not given),nt,5,nt,nt,nt,nt
COc1ccc(N=C2NN=C(c3ccc4c(c3)OCCO4)CS2)cc1,98*,-93,i,0,-2,-8
NNc1nc2sc3c(c2c(=O)[nH]1)CCc1ccccc1-3,3,-16,+,101*,1,-2
C=CCn1c(Cc2c[nH]c3ccccc23)n[nH]c1=S,95*,-11,i,-6,-2,28
Cc1cccc(-n2c(O)c(C=NC3CCS(=O)(=O)C3)c3ccccc3c2=O)c1C (stereo not given),37,-11,i,1,-3,-6
CN(C)CCCNCCCCNC(=O)/C=N/O,11,3,+,16,0,-1
Cc1cc(Cl)ccc1OCC(=O)Nc1ccccc1C(=O)N1CCOCC1,61*,7,i,14,-1,-9
COc1ccc(C(=O)NNC(=S)NC(=O)/C=C/c2cccs2)cc1,90*,6,i,21,0,-4
COc1ccc(CCNC(=O)c2cc3c(=O)n4ccccc4nc3n(Cc3ccco3)c2=N)cc1OC,22,-2,i,87*,10,10
Cc1nn(CC(=O)NC2C(=O)N3C(C(=O)O)=C(CSc4nnnn4C)CSC23)cc1Br (stereo not given),-16,4,i,30,16,-2
COc1ccc(Cc2nnc(NC(=O)CS(=O)(=O)Cc3ccccc3)s2)cc1,35,-9,i,20,1,-4
O=C(c1oc2ccccc2c1CSCc1ccccc1)N1CCN(c2ncccn2)CC1,7,69*,i,16,1,-2
CC(OC(=O)Cn1nnc2ccccc21)C(=O)NC1CCCC1 (stereo not given),23,12,i,-9,-1,-4
CN(C)C(=O)c1cn(-c2ccc(Cl)cc2)c(=O)c2ccccc12,-4,-11,i,2,3,-3
Cc1ccc(NC(=O)Cn2ncc3c([nH]c4ccccc43)c2=O)cc1Cl,63*,-17,i,-1,-1,-1
CCN1CCN(C(=O)CN2C(=O)c3ccccc3S2(=O)=O)CC1,nt,11,nt,nt,-2,-11
COc1cc(NS(=O)(=O)c2ccc(NC(=S)NC(=O)/C=C/c3ccc(F)cc3)cc2)ncn1,3,41*,i,6,-4,-4
C=CCn1c(SCC(=O)NC2CCS(=O)(=O)C2)nc2scc(C3CC3)c2c1=O (stereo not given),-15,-25,i,-5,-1,-5
CC(Sc1nccn1C)C(=O)c1c(N)n(C)c(=O)n(C)c1=O (stereo not given),nt,-1,nt,nt,1,-6
COc1cccc(N2CCN(Cc3nc4scc(-c5ccccc5)c4c(=O)[nH]3)CC2)c1,-2,-40,+,79*,2,0
COc1cc(C(=S)N2CCCCC2)ccc1OCC(=O)Nc1ccccc1Cl,42,19,i,-7,-1,-7
